Data on eight compounds can be found in PubChem BioAssay (Tox21).

Assay [1] in a line: Nuclear factor erythroid 2-related factor 2/antioxidant responsive element (Nrf2/ARE) small molecule agonists: qHTS cell viability counter screen in human keratinocytes (AID 1919968; active = well fitted curve in the direction sought with a large enough effect in the repeat runs; an effect the other way counts as inactive or inconclusive; note: nearly all actives have a fitted effect of over 55% in size; note: potency is the fitted concentration of half-maximal effect). The essentials: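 Stably transfected HaCaT (KeratinoSens), 1,500/well. Test agents in DMSO were applied for 23 h, 37 C/5% CO2. CellTiter-Fluor was incubated 1 h before the fluorescence read.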
(In general: qHTS replaces the single test concentration by a dilution series.)

Assay [2] is described as follows: Nuclear factor erythroid 2-related factor 2/antioxidant responsive element (Nrf2/ARE) small molecule agonists: luciferase reporter gene qHTS assay in human keratinocytes (AID 1919969). Note: nearly all actives have a fitted effect of over 35% in size. Note: potency is the fitted concentration of half-maximal effect.
Assay [3] has as its target Gonadotropin-releasing hormone receptor (Homo sapiens) (UniProt P30968). In words: Human gonadotropin-releasing hormone receptor (GnRHR) small molecule agonists, calcium flux assay in GnRHR-HEK293 cells (AID 1920063). Note: nearly all actives have a fitted effect of over 35% in size. The essentials:
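Stable human GnRHR HEK293 line. 18 h plating, then calcium dye for 1 h at 37 C. Agonist-mode compound addition from DMSO stocks; fluorescence monitored 3 min.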
Background: A change in cytosolic calcium serves as a functional read-out for many receptors and channels.

In assay [4] the target is KiSS-1 receptor (Homo sapiens) (UniProt Q969F8). In words: Human kisspeptin (KISS1R) small molecule agonists, calcium flux assay in KISS1R-HEK293 cells (AID 1920064; active = well fitted curve in the direction sought with a large enough effect in the repeat runs; an effect the other way counts as inactive or inconclusive). A digest of the protocol:
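After overnight (18 h) culture at 37 C/5% CO2, human KISS1R-HEK293 cells received calcium dye for 1 h, then test compound; emission at 540 nm (excitation 480 nm) was tracked for 3 min.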

The nature of assay [5]: G protein-coupled receptor (GPCR) small molecule agonists, calcium flux assay: HEK293 wild type cell line counter screen (AID 1920065). The essentials:
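Following 18 h incubation at 37 C/5% CO2, plates got calcium dye for 1 h; compounds, ATP or DMSO were then pinned in and fluorescence followed kinetically (480/540 nm).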

Assay [6] is described as follows: p53 small molecule agonists, cell-based qHTS assay with human liver microsomes (AID 1963577). A digest of the protocol: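 p53RE-bla cells, 4,000/well, compound added after 5 h, with human liver microsomes 0.5 mg/mL and NADPH 0.5 mg/mL final; 16 h at 37 C, then LiveBLAzer 2 h RT, fluorescence.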
Assay [7] can be described thus: p53 small molecule agonists, cell-based qHTS assay with rat liver microsomes (AID 1963578). A digest of the protocol:
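p53RE-bla cells, 4,000/well, pre-incubated 5 h, then given compounds plus rat liver microsomes (0.5 mg/mL final) and NADPH (0.5 mg/mL final). Incubation 16 h at 37 C; beta-lactamase reporter read by LiveBLAzer fluorescence after 2 h at room temperature.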

Assay [8] in a line: p53 small molecule agonists, cell-based qHTS assay with human liver microsomes: qHTS cell viability counter screen (AID 1963579). Note: nearly all actives have a fitted effect of over 45% in size. A digest of the protocol: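 p53RE-bla cells, 4,000/well, dosed 5 hours after plating, with human liver microsomes (0.5 mg/mL final) plus NADPH (0.5 mg/mL final), 16 hours at 37 C. Viability read as CellTiter-Glo luminescence after 30 min at room temperature.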

The nature of assay [9]: p53 small molecule agonists, cell-based qHTS assay with rat liver microsomes: qHTS cell viability counter screen (AID 1963580). Note: nearly all actives have a fitted effect of over 45% in size. The essentials:
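Cytotoxicity counter screen: intracellular ATP measured by CellTiter-Glo luminescence in the same wells as the beta-lactamase reporter read, on HCT-116 p53RE-bla cells exposed 16 h at 37 C to compounds with rat liver microsomes and NADPH, each 0.5 mg/mL final.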

Assay [10] can be described thus: p53 small molecule agonists, cell-based qHTS assay: qHTS cell viability counter screen (AID 1963581). Note: nearly all actives have a fitted effect of over 45% in size. A digest of the protocol: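 qHTS counter screen: 16 h compound exposure at 37 C of p53RE-bla HCT-116 cells (4,000 per well, seeded 5 h prior), cell viability by ATP luminescence.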
Assay [11] in a line: p53 small molecule agonists, cell-based qHTS assay (AID 1963582; active = well fitted activation curve with a large enough effect in the signal ratio in the repeat runs, not every such curve was filed as active; the % refers to the signal ratio). The essentials: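 Measured: fluorescence from cleaved LiveBLAzer substrate. System: p53RE-bla cells, 16 h compound treatment at 37 C, 2 h substrate step at room temperature.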
For assay [12], the target named is 5-hydroxytryptamine receptor 2A (Homo sapiens) (UniProt P28223). Description: 5-hydroxytryptamine receptor 2A (HTR2A) small molecule antagonists, cell-based qHTS assay (AID 1963586). Note: nearly all actives have a fitted effect of over 45% in size. Note: potency is the fitted concentration of half-maximal effect. A digest of the protocol:
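CHO cells stably expressing human HTR2A were plated for 18 h at 37 C, then loaded with calcium dye for 1 h. Compounds were preincubated 5 min at room temperature before DOI (4 nM solution) was added. Kinetic fluorescence was read for 3 min.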

Assay [13] has the same target. In words: 5-hydroxytryptamine receptor 2A (HTR2A) small molecule agonists, cell-based qHTS assay (AID 1963587). Note: nearly all actives have a fitted effect of over 30% in size. The essentials:
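CHO cells stably expressing human HTR2A, plated 18 h, loaded with calcium dye 1 h at 37 C. Agonist mode: compounds added and intracellular calcium fluorescence recorded kinetically for 2 min at 1 sec intervals.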

Assay [14] concerns the target Muscarinic acetylcholine receptor M1 (Homo sapiens) (UniProt P11229). In words: Cholinergic receptor muscarinic 1 (CHRM1) small molecule antagonists, cell-based qHTS assay (AID 1963588). Note: nearly all actives have a fitted effect of over 40% in size. A digest of the protocol: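 Compounds were tested at 15 concentrations in three independent runs. Dye-loaded CHRM1-CHO cells were exposed 5 min at room temperature before stimulation by acetylcholine added at 50nM. Intracellular calcium was read kinetically on FDSS for 3 min.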

The target is the same in assay [15]. Description: Cholinergic receptor muscarinic 1 (CHRM1) small molecule agonists, cell-based qHTS assay (AID 1963589). Note: nearly all actives have a fitted effect of over 35% in size. A digest of the protocol:
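Kinetic fluorescence (1 s intervals) of calcium-sensitive dye in human M1 CHO cells after compound addition; cells pre-incubated 18 h at 37 C/5% CO2 and dye-loaded 1 h.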

The nature of assay [16]: cAMP Responsive Elements (CRE) small molecule agonists, cell-based qHTS assay (AID 1963590). A digest of the protocol:
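Test agents in DMSO were incubated 3 h at 37 C/5% CO2 with CRE-bla HEK 293T cells seeded 18 h earlier; LiveBLAzer B/G FRET substrate was added and read after 2 h at room temperature.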

The nature of assay [17]: cAMP Responsive Elements (CRE) small molecule antagonists, cell-based qHTS assay (AID 1963591; active = well fitted inhibition curve with a large enough effect in the signal ratio in the repeat runs, not every such curve was filed as active; the % refers to the signal ratio). A digest of the protocol: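 Reporter line CRE-bla HEK 293T in dialyzed-FBS DMEM; cells preincubated 18 h, treated 3 h with compound plus NKH477 (0.25 uM final); LiveBLAzer FRET, 2 h RT.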
Assay [18] deals with Beta-2 adrenergic receptor (Homo sapiens) (UniProt P07550). In words: Adrenergic beta2 receptor (ADRB2) small molecule antagonists, cell-based qHTS assay (AID 1963592). Note: series mostly up to about 92 µM; nearly all actives have a fitted effect of over 50% in size. The essentials:
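Assay format: CHO-ADRB2 cells, 18-20hr seeding at 37C/5% CO2, then compound plus 1nM isoproterenol agonist mix for 0.5hr RT. Homogeneous time-resolved fluorescence cAMP detection after 1hr, expressed as 665/615 nm ratio.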

The target in assay [19] is D(2) dopamine receptor (Homo sapiens) (UniProt P14416). Description: Dopamine D2 receptor (DRD2) small molecule agonists, cell-based qHTS assay (AID 1963594). Note: nearly all actives have a fitted effect of over 35% in size. A digest of the protocol: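 HEK293 cells stably expressing human DRD2, pre-treated with PDE inhibitor Ro20-1724 (0.1 mM final) and compound 10 min at room temperature, then stimulated with NKH477 (200nM […]) for 30 min. cAMP read by HTRF (665/620 nm).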
Sequence of D(2) dopamine receptor (Homo sapiens) (P14416 whole entry, looked up): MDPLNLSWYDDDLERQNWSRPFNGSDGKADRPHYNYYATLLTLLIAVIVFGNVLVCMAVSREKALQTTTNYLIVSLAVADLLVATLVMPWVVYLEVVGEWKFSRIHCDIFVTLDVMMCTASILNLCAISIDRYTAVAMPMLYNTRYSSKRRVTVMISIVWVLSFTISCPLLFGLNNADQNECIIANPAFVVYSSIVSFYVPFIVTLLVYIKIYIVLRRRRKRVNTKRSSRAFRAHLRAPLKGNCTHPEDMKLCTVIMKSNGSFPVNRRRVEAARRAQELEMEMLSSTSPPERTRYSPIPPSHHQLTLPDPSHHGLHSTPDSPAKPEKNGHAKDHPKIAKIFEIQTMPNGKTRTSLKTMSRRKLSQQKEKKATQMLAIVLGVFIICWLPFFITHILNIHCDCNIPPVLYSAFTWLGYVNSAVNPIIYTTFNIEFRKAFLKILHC

Assay [20] has the same target. Description: Dopamine D2 receptor (DRD2) small molecule antagonists, cell-based qHTS assay (AID 1963595; active = well fitted inhibition curve with a large enough effect in the signal ratio in the repeat runs, with a control signal flat; the % refers to the signal ratio). A digest of the protocol:
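Antagonism was scored as restored cAMP in HEK293-DRD2 cells. These cells were stimulated with 200 nM NKH477 and 12 nM quinpirole for 30 min at room temperature, in the presence of 0.1 mM Ro20-1724.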

Molecules are shown by their SMILES. “And” between values parts separate entries of the source, which are not always exact repeats. Identical values can stand only once. Results filed as inconclusive are left out. Some compounds were tested as several samples or in several runs, with calls that do not always agree. The source made the active and inactive calls. Unless noted, calls come from the whole dose curve.

Sequence of Beta-2 adrenergic receptor (Homo sapiens) (P07550 whole entry, looked up): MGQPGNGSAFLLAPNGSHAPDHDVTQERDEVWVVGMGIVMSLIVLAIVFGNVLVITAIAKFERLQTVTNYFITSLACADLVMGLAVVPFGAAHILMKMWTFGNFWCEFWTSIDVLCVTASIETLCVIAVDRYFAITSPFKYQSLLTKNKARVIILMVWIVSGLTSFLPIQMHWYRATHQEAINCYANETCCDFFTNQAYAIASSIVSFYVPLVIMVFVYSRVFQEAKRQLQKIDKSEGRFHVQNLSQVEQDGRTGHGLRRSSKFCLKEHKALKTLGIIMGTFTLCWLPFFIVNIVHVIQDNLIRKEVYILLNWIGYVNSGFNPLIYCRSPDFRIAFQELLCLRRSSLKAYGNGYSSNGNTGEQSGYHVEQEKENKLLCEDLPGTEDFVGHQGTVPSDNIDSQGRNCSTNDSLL
Sequence of KiSS-1 receptor (Homo sapiens) (Q969F8 whole entry, looked up): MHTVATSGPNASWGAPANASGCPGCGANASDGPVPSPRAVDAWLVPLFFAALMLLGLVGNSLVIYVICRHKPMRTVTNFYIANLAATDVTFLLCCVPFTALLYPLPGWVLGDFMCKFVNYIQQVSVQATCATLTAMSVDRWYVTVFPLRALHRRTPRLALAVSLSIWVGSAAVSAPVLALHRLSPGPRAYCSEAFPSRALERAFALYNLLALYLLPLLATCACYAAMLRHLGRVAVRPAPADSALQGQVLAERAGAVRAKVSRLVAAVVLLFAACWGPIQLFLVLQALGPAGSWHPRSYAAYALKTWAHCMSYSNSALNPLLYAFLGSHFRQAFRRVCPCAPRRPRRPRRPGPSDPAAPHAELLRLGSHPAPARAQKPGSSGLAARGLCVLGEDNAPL
Sequence of Muscarinic acetylcholine receptor M1 (Homo sapiens) (P11229 whole entry, looked up): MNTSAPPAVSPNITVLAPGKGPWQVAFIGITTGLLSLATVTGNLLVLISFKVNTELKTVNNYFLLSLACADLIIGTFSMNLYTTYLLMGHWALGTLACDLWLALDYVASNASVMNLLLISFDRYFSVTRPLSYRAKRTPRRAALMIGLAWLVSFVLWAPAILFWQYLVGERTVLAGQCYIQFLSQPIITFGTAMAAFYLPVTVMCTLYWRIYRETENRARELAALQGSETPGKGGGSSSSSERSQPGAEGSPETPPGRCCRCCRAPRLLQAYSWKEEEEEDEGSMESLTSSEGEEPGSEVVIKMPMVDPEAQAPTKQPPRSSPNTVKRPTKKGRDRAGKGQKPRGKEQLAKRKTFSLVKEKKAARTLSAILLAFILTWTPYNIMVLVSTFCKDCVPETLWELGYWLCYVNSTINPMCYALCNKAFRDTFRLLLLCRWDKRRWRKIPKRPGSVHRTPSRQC
Sequence of 5-hydroxytryptamine receptor 2A (Homo sapiens) (P28223 whole entry, looked up): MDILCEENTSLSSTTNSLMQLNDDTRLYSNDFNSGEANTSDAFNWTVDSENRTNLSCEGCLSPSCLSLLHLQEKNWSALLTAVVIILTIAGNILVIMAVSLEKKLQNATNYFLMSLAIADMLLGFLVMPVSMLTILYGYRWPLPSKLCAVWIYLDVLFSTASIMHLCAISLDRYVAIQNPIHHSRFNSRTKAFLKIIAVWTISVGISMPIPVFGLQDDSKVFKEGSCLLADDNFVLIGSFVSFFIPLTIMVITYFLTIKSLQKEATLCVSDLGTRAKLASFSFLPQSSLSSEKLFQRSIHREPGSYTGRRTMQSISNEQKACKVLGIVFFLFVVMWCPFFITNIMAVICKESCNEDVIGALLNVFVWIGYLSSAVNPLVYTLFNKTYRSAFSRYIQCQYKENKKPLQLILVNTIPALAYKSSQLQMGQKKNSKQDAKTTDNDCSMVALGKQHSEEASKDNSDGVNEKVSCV
Sequence of Gonadotropin-releasing hormone receptor (Homo sapiens) (P30968 whole entry, looked up): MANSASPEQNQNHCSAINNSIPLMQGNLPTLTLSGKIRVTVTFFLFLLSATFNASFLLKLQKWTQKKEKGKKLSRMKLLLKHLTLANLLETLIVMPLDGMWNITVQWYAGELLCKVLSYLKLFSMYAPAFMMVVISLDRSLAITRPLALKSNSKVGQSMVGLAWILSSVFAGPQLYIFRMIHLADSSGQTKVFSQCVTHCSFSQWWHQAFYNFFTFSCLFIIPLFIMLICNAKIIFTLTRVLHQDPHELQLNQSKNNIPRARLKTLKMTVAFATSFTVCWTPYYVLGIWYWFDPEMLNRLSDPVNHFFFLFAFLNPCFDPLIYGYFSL

As to `CC1(C)S[C@@H]2[C@H](NC(=O)COc3ccccc3)C(=O)N2[C@H]1C(=O)O`, the Potency result in assay [1], in [2], in assay [3], in assay [4], in [5] and in [6] was “inactive” each time. In addition, the Potency entry in assay [7], in assay [8], in assay [9], in assay [10], in assay [11] and in assay [12] was “inactive” throughout. The Potency entry in assay [13], in assay [14], in [15], in assay [16], in [17] and in assay [18] was “inactive” in each case. Also, the Potency result in assay [19] and in [20] was “inactive” throughout.
Consider `CC(C)[N+](C)(CCOC(=O)C1c2ccccc2Oc2ccccc21)C(C)C`, for which the Potency entry in assay [1], in assay [2], in assay [3], in [4], in assay [5] and in assay [6] was “inactive” each time. Besides, the Potency result in [7], in assay [8], in assay [9], in assay [10], in [11] and in [12] was “inactive” each time. For the same compound, the Potency result in assay [13], in assay [14], in assay [15], in assay [16], in assay [17] and in [18] was “inactive” each time. Also, the Potency entry in [19] and in assay [20] was “inactive” in each case.
For `CCCCCCO`, the Potency result in [1], in assay [2], in [3], in assay [4], in assay [5] and in [6] was “inactive” in each case. In addition, the Potency entry in assay [7], in assay [8], in assay [9], in assay [10], in assay [11] and in assay [12] was “inactive” in each case. In addition, the Potency result in assay [13], in assay [14], in assay [15], in [16], in assay [17] and in [18] was “inactive” throughout. Besides, the Potency result in assay [19] and in assay [20] was “inactive” each time.
For `Cc1ccc(S(=O)(=O)Oc2ccc(N=Nc3ccc(-c4ccc(N=Nc5c(O)ccc6cc(S(=O)(=O)O)cc(S(=O)(=O)O)c56)c(C)c4)cc3C)cc2)cc1`, in assay [1], the Potency was 24.4 µM (active) and 17.8 µM (active). The Potency entry in assay [2], in assay [3], in [4], in [5], in assay [6] and in assay [7] was “inactive” throughout. The Potency result in assay [8], in assay [9], in assay [10], in assay [11], in assay [12] and in assay [13] was “inactive” in each case. Further, the Potency result in assay [14], in assay [15], in assay [16], in assay [17], in [18] and in assay [19] was “inactive” each time. Moreover, the Potency result in assay [20] is “inactive”.
On to `Clc1ccc(Sc2cc(Cl)c(Cl)cc2Cl)cc1`, for which the Potency entry in assay [1], in assay [2], in assay [3], in assay [4], in assay [5] and in assay [6] was “inactive” throughout. Moreover, the Potency entry in assay [7], in [8], in [9], in [10], in [11] and in assay [12] was “inactive” in each case. Also, the Potency result in assay [13], in [14], in assay [15], in [16], in [17] and in assay [18] was “inactive” in each case. In addition, the Potency entry in [19] and in assay [20] was “inactive” throughout.
Regarding `CC(=O)Nc1ccc(CC(=O)O)cc1`, the Potency result in assay [1], in [2], in assay [3], in assay [4], in [5] and in assay [6] was “inactive” in each case. In addition, the Potency result in assay [7], in assay [8], in assay [9], in [10], in assay [11] and in [13] was “inactive” throughout. The Potency entry in [14], in assay [15], in assay [16], in assay [17], in assay [18] and in assay [19] was “inactive” in each case. Besides, in [20], the Potency result is “inactive”. Moreover, the Potency result in assay [12] is “inactive and 410 nM (active)”.
`Nc1ccccc1[N+](=O)[O-]`: the Potency entry in assay [1], in assay [2], in [3], in [4], in assay [5] and in assay [6] was “inactive” throughout. The Potency entry in assay [7], in assay [8], in assay [9], in assay [10], in assay [11] and in assay [12] was “inactive” in each case. Further, the Potency result in [13], in assay [14], in assay [15], in assay [16], in assay [17] and in [18] was “inactive” throughout. The Potency result in [19] and in assay [20] was “inactive” each time.
Regarding `C=C(C)C(=O)Nc1ccc(Cl)c(Cl)c1`, the Potency entry in assay [1], in assay [3], in assay [4], in assay [5], in assay [6] and in assay [7] was “inactive” each time. The Potency result in [8], in [9], in [10], in [11], in assay [12] and in assay [13] was “inactive” in each case. For the same compound, the Potency entry in assay [14], in assay [15], in assay [16], in assay [17], in assay [18] and in assay [19] was “inactive” in each case. The Potency in [2] is 55 µM (active) and 43.1 µM (active).
